Measured values taken from ChEMBL document CHEMBL4888484, “Replenishing the malaria drug discovery pipeline: Screening and hit evaluation of the MMV Hit Generation Library 1 (HGL1) against asexual blood stage Plasmodium falciparum ,using a nano luciferase reporter read-out” (2022).
About 540 (0.36%) of roughly 150,000 compounds showed an effect of 50% or more. Many of the other results were omitted from the sample, so strong results are more common in it than they were.

These compounds were tested on Plasmodium falciparum (assay: Primary screen in NF54 nanoGlo assay, in single point, at 2uM, 72h; a lower Z score goes with more inhibition). Conditions: timepoint 72 hour.
Format: functional, Erythrocyte
With O=C(C[n+]1nc(-c2n[n+](CC(=O)c3ccccc3)c3n2CCCCC3)n2c1CCCCC2)c1ccccc1 the “% Inhibition” value was 6% and the Z score was -1.08.
With CCOc1cc(CNCCCn2ccnc2)ccc1OCc1ccccc1 the “% Inhibition” value was 46% and the Z score was -2.57.
With Cc1nc(CCNc2nc(-c3ccccn3)nc3c2CCNCC3)no1 the “% Inhibition” value was -2% and the Z score was 0.27.
For CCc1cccc(NC(=O)Cn2ccc3ccc(-c4nnc(C)o4)cc32)c1, the “% Inhibition” value was 78% and the Z score was -9.29.
In the case of CN(C)c1nc(N)cc(-c2cccc3cccnc23)n1, the “% Inhibition” value is reported as 57% and the Z score is reported as -7.96.
COC(C)(C)CCC[C@H](C)CCNCC(C)(C)N1CCOCC1 was tested, and the “% Inhibition” value was 1% and the Z score was -0.18.
c1cc(CN2CCC[C@H](CN3CCCC3)C2)co1 was tested, and the “% Inhibition” value was -3% and the Z score was 0.59.
With CC(C)n1ccnc1[C@H]1CCCN(C(=O)c2cnc3c(c2)CCCC3)C1 the “% Inhibition” value was 3% and the Z score was -0.26.
With N[C@H]1C[C@@H](c2cc(N3CCN(C4CCCCC4)CC3)nc(N3CCCC3)n2)C1 the “% Inhibition” value was 56% and the Z score was -8.12.
With CCN1CCN(Cc2cccc3cccnc23)C(C)(C)C1=O the “% Inhibition” value was -9% and the Z score was 1.65.
With CN(Cc1cnc2ccccc2c1)c1cnn(C)c1 the “% Inhibition” value was 1% and the Z score was -0.16.
With Cc1cc(-c2cncc(CN3CCC(C(N)=O)CC3)c2)ccc1F the “% Inhibition” value was -2% and the Z score was 0.18.
For CCOC(=O)N1CCC(NC(=O)c2coc(NC(=O)Cc3c(C)noc3C)n2)CC1, the “% Inhibition” value was 18% and the Z score was -2.53.
Oc1cc(OCc2ccccc2F)ccc1-c1[nH]ncc1-c1ccccc1 was tested, and the “% Inhibition” value was 52% and the Z score was -11.1.
With CCOC(=O)c1cc2n(n1)C[C@@](C)(C(=O)NCCC(C)C)N(c1ccc(C)c(C)c1)C2=O the “% Inhibition” value was -6% and the Z score was 0.75.
With CNC(=O)c1ccc(NC2CC3CC3C2)nn1 (stereo unspecified) the “% Inhibition” value was 6% and the Z score was -0.99.
With O=C(CNC(=O)OCc1ccccc1)Nc1ccc(F)cc1 the “% Inhibition” value was 37% and the Z score was 2.05.
For COc1cc2c(cc1OC)C(=O)N(Cc1ccccc1)C(=O)C2=O, the “% Inhibition” value was -13% and the Z score was 1.31.
With COc1ccc(C2=C[C@@H](c3ccc(F)cc3)n3ncc(C(=O)Nc4ccc(C)cc4)c3N2)cc1 the “% Inhibition” value was 2% and the Z score was -0.16.
With Cn1c(Cc2n[n+]3c(-c4ccccc4)cc(-c4ccccc4)nc3n2C)n[n+]2c(-c3ccccc3)cc(-c3ccccc3)nc12 the “% Inhibition” value was 95% and the Z score was -10.43.
COC[C@](C)(CCO)NC(=O)Nc1cc(F)cc(Br)c1 was tested, and the “% Inhibition” value was -13% and the Z score was 1.11.
For O=C(O)CN1CCC[C@H](c2nc(-c3ccccc3)c[nH]2)C1, the “% Inhibition” value was -8% and the Z score was 0.94.
In the case of O=C(NC1CCCC1)[C@@H](c1ccccc1)N1CCS(=O)(=O)CC1, the “% Inhibition” value is reported as 7% and the Z score is reported as -0.84.
COCCN1C(=O)[C@@H]2C(Cc3ccc(O)cc3)NC3(C(=O)Nc4c(C)cc(C)cc43)[C@@H]2C1=O (stereo partly specified) was tested, and the “% Inhibition” value was -3% and the Z score was 0.41.
With O=C(Cn1nnc2ccccc21)N(Cc1nc(-c2ccccc2)cs1)C1(C(=O)Nc2ccc3c(c2)OCO3)CCCC1 the “% Inhibition” value was -7% and the Z score was 0.77.
In the case of COc1ccc(OC)c([C@H]2N(Cc3ccc(F)cc3)CCCN2Cc2ccccc2Cl)c1, the “% Inhibition” value is reported as -3% and the Z score is reported as 0.37.
Cc1ccc(NC(=O)c2cccc(F)c2)c(-c2nc3ccccc3nc2O)c1 was tested, and the “% Inhibition” value was -15% and the Z score was 1.64.
With O=C(CNC(=O)c1ccc(C(F)(F)F)cc1)Nc1cnc2c(c1)COCC2 the “% Inhibition” value was 34% and the Z score was -4.64.
With COc1ccc(CN(Cc2ccncc2)CC2CCN(C3CCN(C)CC3)CC2)c(F)c1 the “% Inhibition” value was 88% and the Z score was -10.13.
O=C(Cn1nccn1)N1CCN(Cc2ccc3c(c2)OCO3)CC1 was tested, and the “% Inhibition” value was 2% and the Z score was -0.28.
COc1ccccc1-c1cc2nc(C)cc(N3CCN(Cc4ccccc4)CC3)n2n1 was tested, and the “% Inhibition” value was -10% and the Z score was 1.85.
In the case of CN(C[C@H](O)C(F)(F)F)C(=O)c1ccc(C#N)cn1, the “% Inhibition” value is reported as -15% and the Z score is reported as 1.32.
COc1ccccc1Nc1c2c(nc3ccc(NC(=O)c4ccc5c(c4)OCO5)cc13)CCCC2 was tested, and the “% Inhibition” value was 2% and the Z score was -0.26.
For COc1cccc(S(=O)(=O)N2CCC(c3cc(N)on3)CC2)c1, the “% Inhibition” value was 19% and the Z score was -2.95.
O=C(c1cc(-c2ccccc2)n[nH]1)N1CCC(N2CCC(Oc3ccccc3F)CC2)CC1 was tested, and the “% Inhibition” value was -12% and the Z score was 1.48.
In the case of Cc1nn(-c2ccc(Br)cc2)c(NC(=O)N(C)[C@@H](C)c2ccccc2F)c1C, the “% Inhibition” value is reported as 2% and the Z score is reported as -0.23.
CN1CCC(Oc2nc3ccc(F)cc3o2)CC1 was tested, and the “% Inhibition” value was -11% and the Z score was 1.44.
In the case of Cc1nn(-c2cnc(N)cn2)c(C)c1Cc1ccccc1, the “% Inhibition” value is reported as -7% and the Z score is reported as 0.91.
In the case of Cc1cccc(N2C(=O)C3C4C=CC(C4=C4CCCCC4)C3C2=O)c1 (stereo unspecified), the “% Inhibition” value is reported as 0% and the Z score is reported as 0.03.
COc1ccc(Br)cc1NC(=O)N(C)CCCn1ccnc1 was tested, and the “% Inhibition” value was 8% and the Z score was -0.86.
Cn1cccc1CN(C(=O)c1cc2ccccc2[nH]1)C1CC1 was tested, and the “% Inhibition” value was -5% and the Z score was 1.
With Cc1cc(Nc2ccc(C)c(Cl)c2)c2cccc(C)c2n1 the “% Inhibition” value was 23% and the Z score was -2.05.
For CCn1c(N)c(-c2nc3ccccc3[nH]2)c(=O)c2ccccc21, the “% Inhibition” value was -1% and the Z score was 0.15.
For O=C(NCCN1CCC(CO)CC1)N1CC(Oc2ccccc2F)C1, the “% Inhibition” value was -17% and the Z score was 1.55.
In the case of O=C1N[C@H]2C[C@@H](C(=O)NC[C@H]3O[C@H](CCOc4cc(-c5ccccc5)ccc41)CC[C@@H]3O)N(Cc1ccc3c(c1)OCO3)C2, the “% Inhibition” value is reported as 51% and the Z score is reported as -1.36.
COC(=O)C1=C(c2ccccc2)S/C(=C2/C(=S)C(C)(C)Nc3ccc(C)cc32)S1 was tested, and the “% Inhibition” value was -8% and the Z score was 0.99.
In the case of OC[C@H]1CCN(c2ccnc3cc(Cl)ccc23)C[C@@H]1O, the “% Inhibition” value is reported as -1% and the Z score is reported as 0.17.
For CN(CC(F)(F)F)C(=O)CN1C(=O)c2ccccc2C(C)(C)C1=O, the “% Inhibition” value was 2% and the Z score was -0.16.
In the case of CC(=O)N1CCC(C(NC(=O)c2cccs2)C(=O)N2CCCCC2C)CC1 (stereo unspecified), the “% Inhibition” value is reported as 4% and the Z score is reported as -0.78.
For Cc1cc(N2CC(OCc3ccccc3)C2)nc(Nc2cccc(O)c2)n1, the “% Inhibition” value was 91% and the Z score was -12.9.
For Cc1ccc(S(=O)(=O)c2c(NS(=O)(=O)c3ccccc3)n(CCc3ccccc3)c3nc4ccccc4nc23)cc1, the “% Inhibition” value was 99% and the Z score was -11.17.
For COCCN1C[C@]2(CCCN(c3ccnc4ccc(C)cc34)C2)CCC1=O, the “% Inhibition” value was -3% and the Z score was 0.55.
With CC(C)(C)CN1C[C@@H](NC(=O)COc2ccc3c(c2)OCO3)CC1=O the “% Inhibition” value was -1% and the Z score was 0.23.
In the case of O=C(c1ccccc1F)N1CCN(C(=O)c2nnn3c2CO[C@H](c2ccc(Cl)cc2)C3)CC1, the “% Inhibition” value is reported as -24% and the Z score is reported as 2.19.
In the case of CC(C)c1cc(=O)[nH]c(-n2nc(C3CC3)cc2NC(=O)COc2ccc3ccccc3c2)n1, the “% Inhibition” value is reported as 54% and the Z score is reported as -12.73.
For C[C@@H](c1cccnc1)N(C)Cc1nc2c(s1)CCC2, the “% Inhibition” value was -18% and the Z score was 3.45.
c1ccc(-c2nc(C[n+]3ccc4c(c3)CCCC4)cs2)cc1 was tested, and the “% Inhibition” value was 63% and the Z score was -6.15.
In the case of Cn1nc2c(c1C(=O)NCc1csc(N)n1)CCCC2, the “% Inhibition” value is reported as 5% and the Z score is reported as -0.77.
COc1ccc(CNCCC2C(C)CN(C)C(C)C2Cc2ccccc2)cc1 (stereo unspecified) was tested, and the “% Inhibition” value was 55% and the Z score was -7.17.
For Cc1cc(C)nc(-c2cccc(C(=O)NC[C@H]3CCOC3)c2)n1, the “% Inhibition” value was -2% and the Z score was 0.19.
With N[C@@H](c1ccc2c(c1)CCO2)c1cc(Cl)ccc1Cl the “% Inhibition” value was 0% and the Z score was -0.02.
Cc1cc(C)cc(-n2c(=O)c3sccc3n(CC(=O)Nc3ccc(N(C)C)cc3)c2=O)c1 was tested, and the “% Inhibition” value was 51% and the Z score was 1.43.
For Cc1cccc2c(-c3cccc(C(N)=O)n3)c[nH]c12, the “% Inhibition” value was -6% and the Z score was 1.19.
With COc1nc(NCC[C@H]2CCCCN2C)ncc1F the “% Inhibition” value was 3% and the Z score was -0.58.
With CN1C(=O)[C@@H]2CCCCN2c2ccc(C(=O)N3CCN(C(=O)c4ccco4)CC3)cc21 the “% Inhibition” value was 1% and the Z score was -0.14.
Cc1ncsc1C(=O)N1CCC2(CCCCC2)C1 was tested, and the “% Inhibition” value was 37% and the Z score was -5.42.
With COc1ccc(C(=O)C[n+]2nc(CNc3ccc(Br)cc3)n3c2CCCCC3)cc1 the “% Inhibition” value was 78% and the Z score was -12.51.
With Cc1ccc(-c2c[n+](-c3ccc(OC(F)F)cc3)c3n2CCCCC3)cc1 the “% Inhibition” value was 66% and the Z score was -12.11.
CC(C)c1nccn1CC(=O)N(C)[C@@H](C)c1ccc(F)c(F)c1 was tested, and the “% Inhibition” value was -1% and the Z score was 0.13.
For CC(C)(C)[C@H]1CCc2c(sc(NC(=O)C3(F)C(F)(F)C(F)(F)C(F)(F)C(F)(F)C3(F)F)c2C#N)C1, the “% Inhibition” value was 77% and the Z score was -6.03.
In the case of NC(=O)c1ncc(Br)cc1N1CCC[C@H](F)C1, the “% Inhibition” value is reported as -6% and the Z score is reported as 0.95.
In the case of COc1ccc(-n2c(CN3CCCC3)n[nH]c2=O)c(C)c1, the “% Inhibition” value is reported as -9% and the Z score is reported as 0.87.
In the case of COc1ccc(-c2cc(N3CC[C@H](NC(=O)c4ccc(C)cc4)C3)[nH]n2)cc1, the “% Inhibition” value is reported as -10% and the Z score is reported as 1.05.
For CCc1ncc(NC(=O)c2coc(-c3ccccc3)n2)cn1, the “% Inhibition” value was -21% and the Z score was 2.66.
For CC(C)N(CC(=O)Nc1nccs1)Cc1ccccn1, the “% Inhibition” value was 65% and the Z score was -10.08.
Cc1cc(C(=O)N2CCC[C@H](C(=O)c3ccc4c5c(cccc35)CC4)C2)nc(N)n1 was tested, and the “% Inhibition” value was -4% and the Z score was 0.45.
In the case of OC(CNC1CCCNc2ccccc21)c1ccc(Cl)s1 (stereo unspecified), the “% Inhibition” value is reported as 57% and the Z score is reported as -4.74.
For CCn1c(-n2nc(C)nc2[C@H]2CCS(=O)(=O)C2)nc2ccccc21, the “% Inhibition” value was 4% and the Z score was -0.76.
COc1ccc(-c2cc(C(F)(F)F)nc(-n3nc(-c4cccc(OC)c4)c(Cl)c3-c3cccc(OC)c3)n2)cc1 was tested, and the “% Inhibition” value was 91% and the Z score was -10.21.
In the case of COc1ccccc1N(C)Cc1c(C)noc1C, the “% Inhibition” value is reported as 7% and the Z score is reported as -0.98.
CC1(CO)CCCC1NCC(C)(O)C(F)(F)F (stereo unspecified) was tested, and the “% Inhibition” value was 33% and the Z score was -3.73.
For COc1ccc(C2N[C@H](C(=O)O)Cc3c2[nH]c2ccccc32)cc1 (stereo partly specified), the “% Inhibition” value was -14% and the Z score was 2.25.
CCn1cc(-c2cccc(C(=O)N[C@@H](C)c3nc(C)sc3C)c2)cn1 was tested, and the “% Inhibition” value was -4% and the Z score was 0.85.
